This is one part of a sample in which hits are shown more often than they occur.
GRP78 ERSR act: induces the endoplasmic reticulum stress response in human glioma cells; Potency, µM, for inactives: at the highest dose activation, actives largely listed as activators; U87-MG GRP78 promoter luciferase reporter, 16 h; hit rate 0.02% among 420,000; AID 602332; further: series mostly up to about 76 µM; % of control where 0% means no effect; nearly all actives have a fitted effect of over 35% in size
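ERSR induction read as luciferase luminescence (Bright-Glo, 10 min at room temperature) in stably transfected human U87-MG glioma cells exposed to compounds for 16 h, using GRP78 as sensor.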
Sfp inh: inhibitors of Bacillus subtilis Sfp phosphopantetheinyl transferase. Biochemical Sfp PPTase activity, qHTS. Potency, µM, for inactives: largest response in the series, negative = inhibition, most hits filed as inhibitors. hit rate 3.5% among 310,000;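 further: the enzyme is Sfp with the accession as filed and its product quenches rhodamine fluorescence; 0% = enzyme reaction without inhibitor and -100% = no enzyme wells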
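Step 1, compound plus 15 nM Sfp-PPTase, 15 min, room temperature. Step 2, add rhodamine-CoA (5 uM) and BHQ-2-YbbR (12.5 uM). Step 3, read 525/598 nm fluorescence at 0 and 30 min.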
VDR inhibitor: inhibitors of human vitamin D receptor. P11473. VDR-SRC2-3 peptide fluorescence polarization, 2 h. Potency, µM, without a hit: max response, negative = inhibition, actives largely listed as inhibitors. hit rate 0.93% among 400,000. AID 504847; further: on the % scale 0 is the no-effect control and ±100 the full control effect
Target sequence (P11473 whole entry, looked up): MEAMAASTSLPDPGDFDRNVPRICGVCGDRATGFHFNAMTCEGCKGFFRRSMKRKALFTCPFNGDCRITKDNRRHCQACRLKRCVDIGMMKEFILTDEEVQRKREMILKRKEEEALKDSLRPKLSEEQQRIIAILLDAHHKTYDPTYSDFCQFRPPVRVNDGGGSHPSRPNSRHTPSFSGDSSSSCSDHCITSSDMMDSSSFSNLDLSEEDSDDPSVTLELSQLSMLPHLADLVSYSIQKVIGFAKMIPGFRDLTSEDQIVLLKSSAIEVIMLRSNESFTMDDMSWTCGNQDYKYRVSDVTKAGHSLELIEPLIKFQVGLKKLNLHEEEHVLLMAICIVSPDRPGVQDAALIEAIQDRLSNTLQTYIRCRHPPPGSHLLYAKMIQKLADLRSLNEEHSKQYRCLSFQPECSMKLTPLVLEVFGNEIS
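Measured by FP: displacement of SRC2-3 coactivator peptide from VDR by library compounds, following a two-hour ambient incubation.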
ALOX12 inh: inhibitors of human 12S-lipoxygenase ALOX12; purified 12hLO, xylenol orange hydroperoxide absorbance; Potency, µM (titrated, usually from 108 µM), without a hit: at the highest dose activity change, negative = inhibition, most hits filed as inhibitors; hit rate 1.1% among 580,000; AID 1671190; further: on the % scale 0 is the no-effect control and ±100 the full control effect
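Hydroperoxide product was detected by ferrous iron/xylenol orange as the 573 to 405 nm absorbance ratio. Arachidonic acid at 40 uM (final) was turned over for 30 min at room temperature by 150 nM human 12hLO, pH 7.0 Hepes buffer, after 15 min compound preincubation.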
G9a inh: G9a (human) methyltransferase inhibition | G9a H3K9 monomethylation, AlphaScreen, 2 h | hit rate 8.8% among 350,000 | Q96KQ7 | Potency, µM (top dose mostly 102 µM), inactives show top-dose activity, negative = inhibition, usual class: inhibitors; further: on the % scale 0 is the no-effect control and ±100 the full control effect; nearly all actives have a fitted effect of over 75% in size
Target sequence (Q96KQ7 913-1193 limits assumed): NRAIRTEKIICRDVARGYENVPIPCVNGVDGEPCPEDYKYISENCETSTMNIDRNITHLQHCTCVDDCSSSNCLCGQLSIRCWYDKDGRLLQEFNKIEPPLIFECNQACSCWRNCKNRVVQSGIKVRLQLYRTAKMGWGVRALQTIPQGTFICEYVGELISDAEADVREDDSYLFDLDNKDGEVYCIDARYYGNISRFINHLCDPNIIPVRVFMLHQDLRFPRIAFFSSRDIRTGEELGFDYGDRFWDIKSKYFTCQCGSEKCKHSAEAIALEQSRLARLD
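G9a (20 nM) preincubated 15 min RT with compounds, then 500 nM biotinylated H3K9 peptide and 20 uM SAM added; 2 h RT reaction. Monomethyl-H3K9 product detected by AlphaScreen with anti-H3K9me1 antibody, streptavidin donor and anti-rabbit IgG acceptor beads.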
Active calls of the source: *; ? = inconclusive; nt = not tested or not shown; ! = not active in a repeat; [ ] = another dose, or the depositor's remark. The call rests on the fitted dose curve; in most records, active means well fitted curve in the direction sought with a large enough effect; inconclusive means small, poorly fitted or top-dose-only effect, or another doubt; inactive means no such curve, though single readings can be large; an effect the other way counts as inactive or inconclusive. Potency means the concentration at half of the fitted maximal effect.

SMILES | GRP78 ERSR act | Sfp inh | VDR inhibitor | ALOX12 inh | G9a inh
CC(NC/C=C/c1ccccc1)c1ccccc1 (configuration not stated) | nt | nt | nt | -22% | nt
COC(=O)CNC(=O)NCCc1ncc(C)n1Cc1ccccc1 | nt | nt | nt | 95% | nt
CCOc1ccc(C(=O)Nc2cccc3cccnc23)cc1Cl | nt | nt | nt | -9% | nt
Cc1cc2oc(=O)sc2cc1NS(=O)(=O)c1cccc2cccnc12 | -4% | 9% | 15% | 18% | -11%
COC(=O)c1cccc(COC(=O)c2ccc(CNC(C)=O)cc2)c1 | nt | nt | nt | 12% | nt
O=S(=O)(c1ccc2nc(N3CCN(c4ccc(F)cc4)CC3)ccc2c1)N1CCCCC1 | -2% | 79µM* | 7% | ? | 2µM*
Cc1ccccc1-c1cn(-c2ccccc2)c(=S)[nH]1 | 1% | ? | -8% | ? | 1.4µM*
Cc1ccc(NC(=O)CCn2cnc3c2c(=O)n(C)c(=O)n3C)c(C)c1 | nt | nt | nt | 15% | nt
Cc1ccc(OCCN2CCN(CC(O)Cn3c4ccccc4c4ccccc43)CC2)cc1 (configuration not stated) | nt | 45µM* | nt | ? | 8.9µM*
CC(C)(C)C1CCc2c(sc(NC(=O)c3cc(-c4ccc(F)cc4)on3)c2C#N)C1 (configuration not stated) | -1% | nt | -8% | -15% | ?
COCCN1C(=O)c2ccccc2N2C(=O)CCC12C(=O)OCc1cc(=O)oc2cc(OC)ccc12 (configuration not stated) | nt | nt | nt | 0% | nt
Cc1ccc(-c2c[n+](CC(=O)Nc3nc(-c4ccccc4)cs3)c3n2CCC3)cc1 | -5% | -5% | 1% | ? | ?
CCOC(=O)C1=C(O)c2ccccc2C(=O)/C1=C\c1ccc(CC)cc1 | ? | 2µM* | 3.5µM* | ? | 5.6µM*
CCOC(=O)c1sc(=S)n(-c2ccccc2Cl)c1C | -3% | -7% | -6% | 48% | ?
COc1ccc(OC)c(-c2oc3ccccc3c(=O)c2O)c1 | 5% | 89µM* | -9% | ? | ?
CCC(=O)Nc1nc(C)c(-c2csc(Nc3cccc(O)c3)n2)s1 | 1% | ? | -20% | ? | 40µM*
CCCn1nc(C(=O)Nc2ccc(OCC(=O)N(C)C)cc2)c2ccccc2c1=O | nt | nt | nt | 18% | nt
COc1ccc(C(=O)N[C@H]2CC[C@]3(C)CCC([C@H](C)C(=O)N4CCCC4)[C@H](O)[C@H]3[C@@H]2C)cc1 (some centres not stated) | nt | nt | nt | -17% | nt
COc1ccc(NC(=O)c2oc3ccccc3c2NC(=O)c2ccco2)c(OC)c1 | -1% | 25µM* | -4% | -25% | -23%[2.33 µM]
O=C1/C(=C/c2ccccc2)SC(=S)N1C1CCS(=O)(=O)C1 (configuration not stated) | -3% | -22% | -19% | 60% | ?
NCCCNC(=O)c1ccc(/C=N/O)nc1 | -3% | 71µM* | -3% | 0% | 2.8µM*
CCCn1nc(C(=O)NC(c2cccs2)C(C)C)c2ccccc2c1=O (configuration not stated) | nt | nt | nt | -11% | nt
Cc1ccccc1OCCNc1cc(N2CCN(CCO)CC2)ccc1[N+](=O)[O-] | 0% | -26% | 2% | -18% | ?
O=C1CSc2ccc(S(=O)(=O)N3CCCCC3)cc2N1 | nt | nt | nt | -21% | nt
CCOC(=O)C1CCCN(Cc2ccc3c(c2)OCO3)C1 (configuration not stated) | -4% | -19% | 25% | ? | 8.9µM*
SMILES | GRP78 ERSR act | Sfp inh | VDR inhibitor | ALOX12 inh | G9a inh
Cc1cc(C)cc(NC(=O)Nc2cc(S(=O)(=O)N(C)C)ccc2C)c1 | -5% | 0% | 3% | 41% | -10%
C[C@@H](NC(=O)[C@@H]1Cc2ccccc2CN1)C(=O)NCC1CCCO1 (some centres not stated) | -2% | 3% | -5% | 2% | 50µM*
CCN1CCN(C(=O)/C(=C/c2ccco2)NC(=O)c2ccccc2)CC1 | -5% | 8% | -1% | -14% | ?
[O-]/C(=C(\C(=S)Nc1cccc2ccccc12)[n+]1cccc(CO)c1)c1ccc(Cl)s1 | -1% | -21% | -19% | ? | 40µM*
COc1ccccc1N1CCN(c2nc(N)c(C#N)c(CC#N)c2C#N)CC1 | -2% | -17% | 6% | 420% | 50µM*
CCC(CC)COC(=O)C1=C(C)NC(=O)NC1c1ccc(N(C)C)cc1 (configuration not stated) | -1% | 27% | -12% | -48% | 16µM*
Cc1nn(Cc2ccccc2)c(C)c1[C@@H]1C=C[C@@H](NS(=O)(=O)c2cccs2)C1 | nt | nt | nt | 6%[176 µM] | nt
O=C(Cc1ccc(Br)cc1)Nc1ccc(S(=O)(=O)N2CCCC2)cc1 | nt | 11% | nt | -2% | nt
COc1ccc(-c2nc(C#N)c(NCC(C)C)o2)cc1 | nt | nt | nt | -4% | nt
Cc1ccc(-c2nn(C)c(=O)c3ccccc23)cc1S(N)(=O)=O | nt | nt | nt | 12% | nt
CCN1c2cc(C(=O)Nc3cccc(SC)c3)ccc2C(=O)N2CCCCC21 (configuration not stated) | nt | nt | nt | 7% | nt
COc1ccc(N2CCN(C(=O)c3cn(Cc4ccccc4)nc3-c3cccnc3)CC2)cc1 | -2% | nt | 2% | -1% | 8.9µM*
Cc1ccccc1-c1cc(=O)c2cc(NC(=O)c3ccco3)ccc2o1 | nt | nt | nt | -28% | nt
CCc1ccc2c(CN(C)Cc3ccccc3OC)cc(=O)oc2c1 | -1% | 45µM* | 10% | ? | ?
Nc1ccc2c(c1)C(=O)c1ccccc1-2 | 1% | nt | 7% | 0% | nt
CN(C)CCCN1C(=O)c2cc3ccccc3cc2C1=O | 0% | 22% | 0% | -5% | 23%
CCc1cccc(C)c1NS(=O)(=O)Cc1ccccc1 | -4% | 11% | -28% | 7% | 79µM*
Cn1c(CN2CCCC2)nc2cc(NC(=O)c3cccs3)ccc21 | 1% | -20% | 0% | -10% | 14µM*
COc1cccc(C2C(C(=O)OC(C)C)=C(C)N=c3s/c(=C\c4ccc(C(=O)O)cc4)c(=O)n32)c1 (configuration not stated) | 4% | -24% | 89µM* | -7% | -5%[59 µM]
COc1ccc(-c2nc3c(C)cccc3cc2CN2CCC[C@H]2CO)cc1OC | nt | nt | nt | 15% | nt
O=C(O)Cn1c(CCS(=O)(=O)c2ccc(Br)cc2)nc2ccccc21 | -2% | 10% | -6% | -5% | 45µM*
CCCCCCC1C(C#N)=C(N)OC2=C1C(=O)CCC2 (configuration not stated) | -2% | -3% | -15% | 32µM* | -47%
Cc1ccc(C)c(NC(=O)Cn2nc(C)c3ccccc32)c1 | nt | nt | nt | -3% | nt
CSc1ccccc1C(=O)OCC(=O)Nc1ccc(N2CCOCC2)cc1 | -2% | nt | -4% | -14% | nt
O=C(c1cc(-c2ccco2)on1)N1CCc2ccccc2C1 | 6% | 45µM* | -2% | 18µM* | 11µM*
SMILES | GRP78 ERSR act | Sfp inh | VDR inhibitor | ALOX12 inh | G9a inh
Cc1cccc(OCC(O)Cn2c(N)nc3c2c(=O)n(C)c(=O)n3C)c1 (configuration not stated) | nt | nt | nt | 5% | nt
COC(=O)C1=C(C)N(c2cccc(Cl)c2)C(=O)C1 | -8% | -5% | -5% | ? | ?
N#Cc1cccc(C(=O)N(Cc2cccs2)C2CC2)c1 | nt | nt | nt | 25% | nt
COc1cc(CNCc2c[nH]c3ccccc23)cc(OC)c1 | -4% | -3% | 0% | ? | 14µM*
C=CC[N+](C)(C)Cc1cccc2ccccc12 | nt | nt | nt | -21% | nt
Cc1nc2ccc(NC(=O)C3COc4ccccc4O3)cc2s1 (configuration not stated) | -1% | 8% | 9% | 0% | -49%
CC(=O)N1CCN(C(=O)c2ccc(-c3cccc(C(F)(F)F)c3)o2)CC1 | -2% | nt | -24% | 11% | 50µM*
COc1ccccc1-n1c(=O)c2c3c(sc2n2c(=S)[nH]nc12)CCC3 | -6% | -13% | 16% | ? | 3.2µM*

From PubChem
